Data: PubChem BioAssay (NCATS)
Results filed as inconclusive are left out. Activity calls are given as the source filed them. The call rests on the fitted dose curve; in most records, active means well fitted curve in the direction sought with a large enough effect; inconclusive means small, poorly fitted or top-dose-only effect, or another doubt; inactive means no such curve, though single readings can be large; an effect the other way counts as inactive or inconclusive.

Key:
[1] = target: Protein phosphatase 1D (Homo sapiens) (UniProt O15297); assay: RapidFire Mass Spectrometry qHTS Assay for Modulators of WT P53-Induced Phosphatase 1 (WIP1) (AID 1347424); settings: WIP1 dephosphorylation of phosphopeptide, RapidFire MS; series mostly up to 63 µM;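 further: amount of dephosphorylated VEPPL-S-QETFS peptide product formed by WIP1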
Protein phosphatase 1D (Homo sapiens), sequence (O15297 whole entry, looked up): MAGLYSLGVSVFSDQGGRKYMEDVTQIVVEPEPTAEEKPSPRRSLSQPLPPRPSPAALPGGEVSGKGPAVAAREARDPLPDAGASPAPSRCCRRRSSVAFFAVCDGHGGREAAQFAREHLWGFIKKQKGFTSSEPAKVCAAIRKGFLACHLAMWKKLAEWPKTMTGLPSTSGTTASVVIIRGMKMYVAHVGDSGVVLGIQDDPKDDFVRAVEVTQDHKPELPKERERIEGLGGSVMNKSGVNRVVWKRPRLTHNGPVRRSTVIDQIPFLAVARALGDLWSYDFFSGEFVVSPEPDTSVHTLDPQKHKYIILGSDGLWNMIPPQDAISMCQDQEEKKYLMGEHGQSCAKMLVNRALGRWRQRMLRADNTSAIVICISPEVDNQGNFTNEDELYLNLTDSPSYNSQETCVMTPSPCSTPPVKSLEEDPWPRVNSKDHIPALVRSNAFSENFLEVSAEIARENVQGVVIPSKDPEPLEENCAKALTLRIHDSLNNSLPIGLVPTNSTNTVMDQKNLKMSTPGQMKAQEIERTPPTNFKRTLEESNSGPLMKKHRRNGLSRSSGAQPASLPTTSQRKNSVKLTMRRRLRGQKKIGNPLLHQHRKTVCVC
In short: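 WIP1 (10 nM final) was preincubated 1 h at room temperature with compounds in Tris-HCl pH 7.5, 30 mM MgCl2, TCEP, EGTA, BSA; 2 uM VEPPL-pS-QETFS phosphopeptide was added for 5 min, quenched with formic acid, and dephosphorylated product quantified by RapidFire MS.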

[2] = target: Protein phosphatase 1D (Homo sapiens) (UniProt O15297); assay: Rhodamine-PBP qHTS Assay for Modulators of WT P53-Induced Phosphatase 1 (WIP1) (AID 1347425); settings: recombinant WIP1, Rhodamine-PBP phosphate fluorescence, real-time; series mostly up to 57.5 µM
In short: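 Steps: enzyme with Rh-PBP sensor and compounds, room-temperature incubation of 1 hr, baseline read, addition of VEPPL-pS-QETFS (10 uM final), kinetic fluorescence reads at 525/598 nm. Activity equals final minus baseline signal.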

[3] = Primary qHTS for inhibitors of La Crosse Virus (LACV) - induced cell death in SH-SY5Y cells (AID 1508616); settings: SH-SY5Y LACV cytopathicity rescue, ATP luminescence, 6 d; series mostly up to 4.29 µM;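 further: top concentration of the series differs between compounds; higher means more rescue of cells from virus-induced death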
In short: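 Luminescent ATP readout (ATPLite 1step, 5 min room temperature) measured rescue from LACV-induced death after 6 days of infection at 0.01 MOI; normalized to infected DMSO wells and uninfected DMSO wells.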

[4] = target: Calcium and integrin-binding protein 1 (Homo sapiens) (UniProt Q99828); assay: Primary qHTS for Identification of Calcium Integrin Binding Protein 1 (CIB1) Competitor (AID 1508620); settings: CIB1-GST / FITC-alphaIIb peptide fluorescence polarization; series mostly up to 114 µM;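 further: GST tagged CIB1 binding a fluorescein labelled alphaIIb integrin peptide tracer; top concentration of the series differs between compounds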
Calcium and integrin-binding protein 1 (Homo sapiens), sequence (Q99828 whole entry, looked up): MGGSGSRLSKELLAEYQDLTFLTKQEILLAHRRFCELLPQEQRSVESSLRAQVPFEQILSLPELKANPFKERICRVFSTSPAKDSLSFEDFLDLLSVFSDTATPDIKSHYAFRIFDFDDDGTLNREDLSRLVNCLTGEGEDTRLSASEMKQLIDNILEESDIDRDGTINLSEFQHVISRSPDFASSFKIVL
In short: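 Fluorescence polarization competition: CIB1-GST (1 uM final) preincubated with compound 15 min at room temperature, then FITC-labeled alphaIIb peptide (100 nM final) added for another 15 min. Polarization read at Ex 480/Em 540.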

Measured: Potency

OCCOCCN1CCN(C2=Nc3ccccc3Sc3ccccc32)CC1
inactive: [1] | [2] | [3] | [4]

Cc1cn([C@H]2C[C@H](F)[C@@H](CO)O2)c(=O)[nH]c1=O
inactive: [1] | [2] | [3] | [4]

CCc1ccc(C(=O)C(C)CN2CCCCC2)cc1 (stereo not drawn)
inactive: [1] | [2] | [3] | [4]

Cc1cc(C)cc(OCC2CNC(=O)O2)c1 (stereo not drawn)
inactive: [1] | [2] | [3] | [4]

c1ccc(-c2nc[nH]c2-c2ccccc2)cc1
inactive: [1] | [2] | [3] | [4]

CC(=C(CCOC(=O)C(C)C)SSC(CCOC(=O)C(C)C)=C(C)N(C=O)Cc1cnc(C)nc1N)N(C=O)Cc1cnc(C)nc1N
inactive: [1] | [2] | [3] | [4]

CN1CCN(c2cc3c(cc2F)c(=O)c(C(=O)O)cn3-c2ccc(F)cc2)CC1
inactive: [1] | [2] | [3] | [4]

Nc1nc(N)c(-c2ccccc2)s1
inactive: [1] | [2] | [3] | [4]

COc1cc(C(=S)N2CCOCC2)ccc1O
inactive: [1] | [2] | [3] | [4]

CC(C)(C)CC(C)(C)c1ccc(O)c(-n2nc3ccccc3n2)c1
inactive: [1] | [2] | [3] | [4]

CCOc1ccccc1C(N)=O
inactive: [1] | [2] | [3] | [4]

CC(=O)Oc1ccc(C)cc1
inactive: [1] | [2] | [3] | [4]

CC(=O)Nc1ccc(CC(=O)O)cc1
inactive: [1] | [2] | [3] | [4]

CC(C)(C)NC[C@H](O)COc1cccc2c1CCCC2=O
inactive: [1] | [2] | [3] | [4]

C[N+]12CCC(CC1)C(OC(=O)C(O)(c1ccccc1)c1ccccc1)C2 (stereo not drawn)
inactive: [1] | [2] | [3] | [4]

CN1CCN(c2c(F)cc3c(=O)c(C(=O)O)cn4c3c2SCC4)CC1
inactive: [1] | [2] | [3] | [4]

COc1cc(C)nc(-n2nc(C)cc2OC)n1
inactive: [1] | [2] | [3] | [4]

CCOC(=O)c1c(N)sc2c1CCN(Cc1ccccc1)C2
inactive: [1] | [2] | [3] | [4]

CC(C)[N+](C)(C)CC(O)COc1cccc2ccccc12 (stereo not drawn)
inactive: [1] | [2] | [3] | [4]

O=C1c2cccc3c2[C@H](CCC3)CN1[C@@H]1CN2CCC1CC2
inactive: [1] | [2] | [3] | [4]

CC(C)NCC(O)c1ccc2ccccc2c1 (stereo not drawn)
inactive: [1] | [2] | [3] | [4]

Nc1nc(-c2ccccc2)c(Br)c(=O)[nH]1
inactive: [1] | [2] | [3] | [4]

CC1=C(C(=O)O)N2C(=O)[C@@H](NC(=O)[C@H](N)c3ccccc3)[C@H]2SC1
inactive: [1] | [2] | [3] | [4]

N#C/C(=C1\SCC(c2ccccc2Cl)S1)n1ccnc1 (stereo not drawn)
inactive: [1] | [2] | [3] | [4]

CCCCNC(=O)NS(=O)(=O)c1ccc(N)cc1
inactive: [1] | [2] | [3] | [4]

Cc1cccc(C)c1NC(=O)CN1CCCC1
inactive: [1] | [2] | [3] | [4]

CC1CCc2c(N3CCC(O)CC3)c(F)cc3c(=O)c(C(=O)O)cn1c23 (stereo not drawn)
inactive: [1] | [2] | [3] | [4]

CC(O)Cn1cnc2c1c(=O)n(C)c(=O)n2C (stereo not drawn)
inactive: [1] | [2] | [3] | [4]

COc1cc(NS(=O)(=O)c2ccc(N)cc2)ncn1
inactive: [1] | [2] | [3] | [4]

c1ccc(CC2=NCCN2)cc1
inactive: [1] | [2] | [3] | [4]

CCN1CCCC(OC(=O)C(c2ccccc2)c2ccccc2)C1 (stereo not drawn)
inactive: [1] | [2] | [3] | [4]

CCCCCCCCCCCCCC(=O)OC(C)C
inactive: [1] | [2] | [3] | [4]

COc1cc(N)c(Cl)cc1C(=O)NC1CCN(Cc2ccccc2)CC1
inactive: [1] | [2] | [3] | [4]

CCOC(=O)[C@@](C)(N)Cc1ccc(O)c(O)c1
inactive: [1] | [2] | [3] | [4]

CC(C)Nc1cccnc1N1CCN(C(=O)c2cc3cc(NS(C)(=O)=O)ccc3[nH]2)CC1
inactive: [1] | [2] | [3] | [4]

CCN(CC)CCOc1ccccc1C(=O)CCc1ccccc1
inactive: [1] | [2] | [3] | [4]

CCC1NC(=O)c2cc(S(N)(=O)=O)c(Cl)cc2N1 (stereo not drawn)
inactive: [1] | [2] | [3] | [4]
